Assay results as given in PubChem BioAssay (NCI).
This is part of a sample that, as a whole, favours compounds with a hit. Of some 79,000 tested, about 15% had one in any assay. The source made the active and inactive calls. No stated cut-off is given here; in the data, active means growth inhibition above about 70%; inactive means the rest. Starred links: 1 amine or outer side, 2 acyl side, 3 side chain; linkers in the order of their positions; H or OH if unused. Positions of bridges follow the written chain, without caps; N, C: chain ends. Non-standard residues stand in square brackets, D forms with d. Residues, ends and D or L forms follow the SMILES beside them. Chains are numbered I, II in the order given. Actinocin(9to1) = Cc1c2oc3c(C)ccc(C(=O)[*:1])c3nc-2c(C(=O)[*:2])c(N)c1=O; aThr = C[C@H](O)[C@H](N)C(=O)O; NMeV = CN[C@H](C(=O)O)C(C)C; Sar = CNCC(=O)O

Key:
[1] = NCI Yeast Anticancer Drug Screen. Data for the mec2-1 strain (AID 157); details: S. cerevisiae mec2-1 strain, stronger effect = higher value
In short: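 Strain: mec2-1 (DNA repair/cell cycle alteration). Compound exposure, then growth measured; inhibition expressed relative to vehicle.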

[2] = NCI Yeast Anticancer Drug Screen. Data for the rad14 strain (AID 159);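 further: 0% = growth of vehicle-treated control cultures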; details: S. cerevisiae rad14 strain growth inhibition, stronger effect = higher value
In short: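 Compound-treated yeast with a defined DNA-repair lesion; growth inhibition normalised to vehicle-treated cultures.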

[3] = NCI Yeast Anticancer Drug Screen. Data for the sgs1 mgt1 strain (AID 161);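 further: 0% = growth of cultures given vehicle only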; details: S. cerevisiae sgs1 mgt1 strain, stronger effect = higher value
In short: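 Genetically altered yeast, compound exposure, growth inhibition relative to vehicle.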

[4] = NCI Yeast Anticancer Drug Screen. Data for the CLN2oe strain (AID 163);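 further: 0% = growth of vehicle-only control cultures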; details: S. cerevisiae CLN2oe strain, stronger effect = higher value
In short: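 Growth of a genetically modified yeast strain is measured after compound exposure and compared with cultures given vehicle alone.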

[5] = NCI Yeast Anticancer Drug Screen. Data for the cln2 rad14 strain (AID 165);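 further: 0% = growth equal to vehicle treated cultures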; details: S. cerevisiae cln2 rad14 strain, stronger effect = higher value
In short: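 Compounds are applied to the cln2 rad14 yeast strain, and growth is then compared with that of vehicle-treated cultures to give inhibition.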

[6] = NCI Yeast Anticancer Drug Screen. Data for the bub3 strain (AID 167); details: S. cerevisiae bub3 mutant strain, stronger effect = higher value
In short: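 Growth of a checkpoint-deficient yeast mutant is measured after compound exposure. Values represent inhibition relative to vehicle.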

[7] = NCI Yeast Anticancer Drug Screen. Data for the wt2 strain (AID 169);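 further: 0% = growth of vehicle-treated yeast cultures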; details: S. cerevisiae wt2 strain growth inhibition, stronger effect = higher value
In short: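 This strain belongs to a panel of yeast strains with defined genetic alterations in DNA damage repair or cell cycle control. Compounds are applied, and growth inhibition is measured against vehicle-treated cultures.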

[8] = NCI Yeast Anticancer Drug Screen. Data for the mlh1 strain (AID 171);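 further: 0% = growth of vehicle-treated control cultures of the same strain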; details: S. cerevisiae mlh1 strain growth inhibition, stronger effect = higher value
In short: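 Growth of the mutant yeast strain after compound exposure, expressed as inhibition relative to vehicle-only controls.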

[9] = NCI Yeast Anticancer Drug Screen. Data for the sgs1 strain (AID 173);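 further: 0% = growth of vehicle-only control cultures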; details: S. cerevisiae sgs1 mutant, stronger effect = higher value
In short: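 Growth of a yeast strain bearing a defined genetic alteration is measured after compound treatment. Inhibition is expressed relative to vehicle-only controls.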

[10] = NCI Yeast Anticancer Drug Screen. Data for the mlh1 rad18 strain (AID 175); details: S. cerevisiae mlh1 rad18 strain growth inhibition, stronger effect = higher value
In short: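 Read-out is yeast growth inhibition, calculated against vehicle-only controls. The compound was applied to a strain engineered with DNA damage repair alterations.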

[11] = NCI Yeast Anticancer Drug Screen. Data for the rad52 strain (AID 147);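 further: 0% = growth of vehicle-treated control cultures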; details: S. cerevisiae rad52 mutant growth inhibition, stronger effect = higher value
In short: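 Compounds are applied to a genetically defined yeast strain lacking normal DNA damage repair, and inhibition of growth is expressed relative to cultures given vehicle only.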

[12] = NCI Yeast Anticancer Drug Screen. Data for the wt1 strain (AID 149);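 further: 0% = growth of vehicle-treated wt1 cultures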; details: S. cerevisiae wt1 strain (SPY 50644) growth inhibition, stronger effect = higher value
In short: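 Readout: yeast growth inhibition, normalised to vehicle controls, in the wt1 strain exposed to test compounds.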

[13] = NCI Yeast Anticancer Drug Screen. Data for the rad50EPP+ strain (AID 151);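 further: 0% = growth of vehicle-treated control cultures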; details: S. cerevisiae rad50 mutant strain, stronger effect = higher value
In short: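 Compounds were applied to the rad50EPP+ yeast strain, which bears a defined DNA repair alteration, and growth inhibition was determined relative to vehicle-treated cultures.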

[14] = NCI Yeast Anticancer Drug Screen. Data for the rad50 strain (AID 155);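 further: 0% = growth of vehicle-only cultures of the same strain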; details: S. cerevisiae rad50 strain growth inhibition, stronger effect = higher value
In short: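 Compounds were tested on a yeast strain with an engineered DNA damage repair alteration; the reported value is growth inhibition normalised to vehicle treatment.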

[15] = NCI Yeast Anticancer Drug Screen. Data for the rad18 strain (AID 177); details: S. cerevisiae rad18 mutant growth inhibition, stronger effect = higher value
In short: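 Growth of the mutant yeast strain after compound exposure, normalised to vehicle-only cultures.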

[16] = at 5.0 µM (retest, dose inferred, filed as 0.5)
[17] = at 50.0 µM (retest, dose inferred, filed as 5.0)

Measured: growth inhibition

COc1ccc2c(Cc3c4ccccc4cc4ccccc34)cncc2c1O
active: [1]; at 100.0 µM 86% | [2]; at 33.0 µM 95% | [2]; at 100.0 µM 93% | [3]; [17] 95% | [3]; at 50.0 µM 92.8% | [5]; [17] 96% | [5]; at 50.0 µM 80.2% | [6]; [17] 97% | [6]; at 50.0 µM 87.7% | [6]; at 100.0 µM 85% | [7]; at 33.0 µM 91% | [7]; at 100.0 µM 93% | [8]; at 100.0 µM 91% | [9]; at 33.0 µM 89% | [9]; at 100.0 µM 91% | [10]; [16] 80% | [10]; [17] 97% | [10]; at 50.0 µM 95.6%
inactive: [2]; at 1.2 µM 6% | [2]; at 3.7 µM 7% | [2]; at 11.0 µM 27% | [3]; [16] 30% | [4]; at 1.2 µM 5% | [4]; at 3.7 µM 7% | [4]; at 11.0 µM 9% | [4]; at 33.0 µM 18% | [4]; at 100.0 µM 68% | [5]; [16] -2% | [6]; at 1.2 µM 5% | [6]; at 3.7 µM 8% | [6]; [16] 8% | [6]; at 11.0 µM 19% | [6]; at 33.0 µM 45% | [7]; at 1.2 µM 1% | [7]; at 3.7 µM 4% | [7]; at 11.0 µM 18% | [8]; at 1.2 µM 4% | [8]; at 3.7 µM 7% | [8]; at 11.0 µM 15% | [8]; at 33.0 µM 60% | [9]; at 1.2 µM 2% | [9]; at 3.7 µM 8% | [9]; at 11.0 µM 36%

Cc1c2oc3c(C)ccc(C(=O)N[C@@H]4C(=O)N[C@H](C(C)C)C(=O)N5CCC[C@H]5C(=O)N(C)CC(=O)N(C)[C@@H](C(C)C)C(=O)O[C@H]4C)c3nc-2c(C(=O)N[C@@H]2C(=O)N[C@H](C(C)C)C(=O)N3CCC[C@H]3C(=O)N(C)CC(=O)N(C)[C@@H](C(C)C)C(=O)O[C@H]2C)c(N)c1=O (I: [aThr][dV]P[Sar][NMeV] / II: [aThr][dV]P[Sar][NMeV]; ester I:1-I:C, II:1-II:C; linker I:N-II:N via Actinocin(9to1))
inactive: [11]; at 1.2 µM 5% | [11]; at 3.7 µM 38% | [12]; at 1.2 µM 0% | [12]; at 3.7 µM 19% | [12]; at 11.0 µM 58% | [13]; at 1.2 µM 2% | [13]; at 3.7 µM 53% | [14]; at 1.2 µM 9% | [14]; at 3.7 µM 59% | [14]; [16] 65% | [1]; at 1.2 µM 1% | [1]; at 3.7 µM 29% | [1]; [16] 53% | [2]; at 1.2 µM 3% | [2]; at 3.7 µM 32% | [3]; [16] 24% | [4]; at 1.2 µM 8% | [4]; at 3.7 µM 32% | [5]; [16] 34% | [6]; at 1.2 µM 3% | [6]; at 3.7 µM 28% | [6]; [16] 24% | [7]; at 1.2 µM 0% | [7]; at 3.7 µM 26% | [8]; at 1.2 µM 2% | [8]; at 3.7 µM 28% | [9]; at 1.2 µM 3% | [9]; at 3.7 µM 30% | [10]; [16] 61% | [15]; at 1.2 µM -2% | [15]; at 3.7 µM 18%
active: [11]; at 11.0 µM 85% | [11]; at 33.0 µM 96% | [11]; at 100.0 µM 98% | [12]; at 33.0 µM 95% | [12]; at 100.0 µM 95% | [13]; at 11.0 µM 94% | [13]; at 33.0 µM 97% | [13]; at 100.0 µM 99% | [14]; at 11.0 µM 92% | [14]; at 33.0 µM 98% | [14]; [17] 98% | [14]; at 50.0 µM 91.2% | [14]; at 100.0 µM 99% | [1]; at 11.0 µM 84% | [1]; at 33.0 µM 97% | [1]; [17] 99% | [1]; at 50.0 µM 93% | [1]; at 100.0 µM 98% | [2]; at 11.0 µM 75% | [2]; at 33.0 µM 97% | [2]; at 100.0 µM 98% | [3]; [17] 97% | [3]; at 50.0 µM 92.5% | [4]; at 11.0 µM 94% | [4]; at 33.0 µM 97% | [4]; at 100.0 µM 99% | [5]; [17] 92% | [5]; at 50.0 µM 89.3% | [6]; at 11.0 µM 90% | [6]; at 33.0 µM 96% | [6]; [17] 96% | [6]; at 50.0 µM 92% | [6]; at 100.0 µM 98% | [7]; at 11.0 µM 91% | [7]; at 33.0 µM 98% | [7]; at 100.0 µM 99% | [8]; at 11.0 µM 94% | [8]; at 33.0 µM 98% | [8]; at 100.0 µM 99% | [9]; at 11.0 µM 91% | [9]; at 33.0 µM 97% | [9]; at 100.0 µM 99% | [10]; [17] 98% | [10]; at 50.0 µM 90.5% | [15]; at 11.0 µM 92% | [15]; at 33.0 µM 96% | [15]; at 100.0 µM 98%
